The supplement of paper PMC10849652
Targets with a hit are over-represented here; the source holds about 8,800 in all. About 0.5% of all pairs of compound and target were hits.

What was measured:
Assay in all cases: log2 fold change, soluble protein after heating vs DMSO (PISA); higher = thermal stabilisation; K562 lysate, 10 uM; active = over 0.2 and 3.5 SD of the protein, either way, in both replicates (recomputed)
[1] = compound: C1=CC=C(C=C1)[C@H](COC2=CC3=C(C=C2)NC(=O)N3)NC(=O)C4=CC=CN(C4=O)CC5=CC(=C(C=C5)F)F
Summary of the method: (§1)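 Quantification was by TMTpro 16plex LC-MS/MS with equalised channel sums, applied to the supernatant after 21,000xg for 90 min. Samples were crude K562 extract at 1 mg/mL protein in PBS pH 7.4 with 1 mM MgCl2, treated with 10 μM compound for 30 min, heated for 3 min across 48°C-58°C, pooled and brought to 0.5% NP-40 at 4°C. Values are log-two fold changes in thermal stability relative to solvent controls, from duplicates.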

[2] = compound: CC1=C(SC2=C1C(=N[C@H](C3=NN=C(N32)C)CC(=O)N)C4=CC=C(C=C4)Cl)C
Summary of the method: as §1

[3] = compound: CC1=C2C(=CC=C1)N=C(N(C2=O)C3=CC=CC=C3C)CN4C=NC5=C(N=CN=C54)N
Summary of the method: as §1

[4] = compound: Cc1sc2c(c1C)C(c1ccc(Cl)cc1)=N[C@@H](CC(=O)OC(C)(C)C)c1nnc(C)n1-2
Summary of the method: as §1

[5] = compound: c1ccc([C@@H]2C[C@H]2NC2CCNCC2)cc1
Summary of the method: as §1

Measured: log2 fold change

RANBP2 (UniProt P49792)
Sequence of UniProt P49792 (P49792 whole entry, looked up): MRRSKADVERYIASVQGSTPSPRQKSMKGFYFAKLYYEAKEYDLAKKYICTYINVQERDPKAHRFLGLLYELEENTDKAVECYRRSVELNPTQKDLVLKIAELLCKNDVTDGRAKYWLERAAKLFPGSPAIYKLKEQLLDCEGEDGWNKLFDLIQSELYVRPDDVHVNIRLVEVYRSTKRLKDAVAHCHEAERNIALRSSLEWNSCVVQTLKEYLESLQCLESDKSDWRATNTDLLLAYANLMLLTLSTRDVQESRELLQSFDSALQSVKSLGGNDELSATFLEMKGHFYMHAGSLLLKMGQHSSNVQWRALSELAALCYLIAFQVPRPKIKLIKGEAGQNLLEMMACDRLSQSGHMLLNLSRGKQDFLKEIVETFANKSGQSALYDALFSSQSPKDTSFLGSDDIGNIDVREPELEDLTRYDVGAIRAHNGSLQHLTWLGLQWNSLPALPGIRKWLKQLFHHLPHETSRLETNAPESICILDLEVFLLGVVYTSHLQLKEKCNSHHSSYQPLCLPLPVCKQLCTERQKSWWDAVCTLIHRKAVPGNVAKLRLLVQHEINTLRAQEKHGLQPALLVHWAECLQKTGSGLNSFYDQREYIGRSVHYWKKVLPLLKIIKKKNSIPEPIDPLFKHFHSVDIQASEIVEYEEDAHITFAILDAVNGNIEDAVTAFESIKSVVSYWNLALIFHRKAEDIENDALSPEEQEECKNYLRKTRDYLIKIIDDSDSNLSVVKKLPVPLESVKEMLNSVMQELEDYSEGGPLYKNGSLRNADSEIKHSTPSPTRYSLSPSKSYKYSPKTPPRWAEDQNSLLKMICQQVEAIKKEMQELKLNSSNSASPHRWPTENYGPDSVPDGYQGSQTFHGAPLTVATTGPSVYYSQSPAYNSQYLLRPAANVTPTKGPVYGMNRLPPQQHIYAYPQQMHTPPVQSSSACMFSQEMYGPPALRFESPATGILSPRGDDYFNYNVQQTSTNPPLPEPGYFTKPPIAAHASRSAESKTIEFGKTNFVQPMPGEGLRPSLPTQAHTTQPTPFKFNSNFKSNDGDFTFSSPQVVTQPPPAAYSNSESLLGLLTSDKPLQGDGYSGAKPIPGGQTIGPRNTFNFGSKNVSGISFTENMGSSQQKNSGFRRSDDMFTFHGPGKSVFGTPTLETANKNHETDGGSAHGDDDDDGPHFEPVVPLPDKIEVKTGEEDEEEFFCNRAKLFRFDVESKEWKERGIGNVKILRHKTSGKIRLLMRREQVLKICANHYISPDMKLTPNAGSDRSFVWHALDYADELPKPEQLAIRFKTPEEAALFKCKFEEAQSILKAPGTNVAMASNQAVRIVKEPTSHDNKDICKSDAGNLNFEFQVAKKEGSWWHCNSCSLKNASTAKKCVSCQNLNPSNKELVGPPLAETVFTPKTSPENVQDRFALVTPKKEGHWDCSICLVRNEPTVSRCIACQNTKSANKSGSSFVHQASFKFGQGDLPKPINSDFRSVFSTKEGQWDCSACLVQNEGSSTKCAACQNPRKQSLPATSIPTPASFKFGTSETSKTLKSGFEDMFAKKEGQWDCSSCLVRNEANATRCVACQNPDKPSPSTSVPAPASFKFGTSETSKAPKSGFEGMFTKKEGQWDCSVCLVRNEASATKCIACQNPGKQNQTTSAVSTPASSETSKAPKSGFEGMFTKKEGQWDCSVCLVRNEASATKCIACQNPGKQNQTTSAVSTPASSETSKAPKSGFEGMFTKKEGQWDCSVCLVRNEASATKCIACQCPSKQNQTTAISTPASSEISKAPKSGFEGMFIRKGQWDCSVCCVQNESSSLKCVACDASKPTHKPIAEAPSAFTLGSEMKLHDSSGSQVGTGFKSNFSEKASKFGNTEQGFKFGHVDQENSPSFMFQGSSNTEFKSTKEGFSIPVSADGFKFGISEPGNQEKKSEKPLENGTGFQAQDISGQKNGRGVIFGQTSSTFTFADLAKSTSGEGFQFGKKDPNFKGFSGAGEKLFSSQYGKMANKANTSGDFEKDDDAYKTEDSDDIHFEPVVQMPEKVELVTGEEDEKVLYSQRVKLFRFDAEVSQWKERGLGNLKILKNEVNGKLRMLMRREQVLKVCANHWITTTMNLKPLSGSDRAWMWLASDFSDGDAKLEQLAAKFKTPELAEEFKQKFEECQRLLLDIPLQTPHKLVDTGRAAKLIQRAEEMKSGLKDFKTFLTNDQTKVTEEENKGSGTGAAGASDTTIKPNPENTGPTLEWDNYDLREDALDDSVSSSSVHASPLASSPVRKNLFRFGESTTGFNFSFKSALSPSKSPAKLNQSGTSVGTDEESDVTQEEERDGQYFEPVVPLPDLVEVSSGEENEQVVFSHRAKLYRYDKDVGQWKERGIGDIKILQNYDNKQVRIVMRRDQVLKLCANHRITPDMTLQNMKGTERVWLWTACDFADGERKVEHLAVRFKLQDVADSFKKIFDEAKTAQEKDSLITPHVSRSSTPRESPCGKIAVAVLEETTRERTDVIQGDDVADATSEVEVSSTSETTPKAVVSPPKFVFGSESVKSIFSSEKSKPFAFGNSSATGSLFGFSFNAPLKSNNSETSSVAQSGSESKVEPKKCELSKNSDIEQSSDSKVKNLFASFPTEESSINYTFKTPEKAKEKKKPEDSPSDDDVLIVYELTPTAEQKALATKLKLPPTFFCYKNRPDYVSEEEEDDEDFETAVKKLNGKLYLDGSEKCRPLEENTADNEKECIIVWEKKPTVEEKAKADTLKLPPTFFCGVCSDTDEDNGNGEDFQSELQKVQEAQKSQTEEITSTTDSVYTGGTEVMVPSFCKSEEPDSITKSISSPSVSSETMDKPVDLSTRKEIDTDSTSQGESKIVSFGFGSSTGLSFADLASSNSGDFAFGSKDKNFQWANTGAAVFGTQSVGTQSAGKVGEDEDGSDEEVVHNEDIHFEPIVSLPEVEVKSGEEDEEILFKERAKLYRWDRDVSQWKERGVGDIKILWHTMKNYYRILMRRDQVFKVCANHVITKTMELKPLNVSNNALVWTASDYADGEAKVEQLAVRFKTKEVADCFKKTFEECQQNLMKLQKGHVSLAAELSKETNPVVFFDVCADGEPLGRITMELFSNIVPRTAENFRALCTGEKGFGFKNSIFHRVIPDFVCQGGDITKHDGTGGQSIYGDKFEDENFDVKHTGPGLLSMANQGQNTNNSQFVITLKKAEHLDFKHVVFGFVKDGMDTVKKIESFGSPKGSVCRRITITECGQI
inactive: [1] -0.019 | [2] -0.009 | [3] 0.002 | [4] 0.003 | [5] 0.02

RFWD3 (UniProt Q6PCD5)
inactive: [1] -0.058 | [2] 0.132 | [3] 0 | [4] -0.072 | [5] 0.049

SDHA (UniProt P31040)
Sequence of UniProt P31040 (P31040 whole entry, looked up): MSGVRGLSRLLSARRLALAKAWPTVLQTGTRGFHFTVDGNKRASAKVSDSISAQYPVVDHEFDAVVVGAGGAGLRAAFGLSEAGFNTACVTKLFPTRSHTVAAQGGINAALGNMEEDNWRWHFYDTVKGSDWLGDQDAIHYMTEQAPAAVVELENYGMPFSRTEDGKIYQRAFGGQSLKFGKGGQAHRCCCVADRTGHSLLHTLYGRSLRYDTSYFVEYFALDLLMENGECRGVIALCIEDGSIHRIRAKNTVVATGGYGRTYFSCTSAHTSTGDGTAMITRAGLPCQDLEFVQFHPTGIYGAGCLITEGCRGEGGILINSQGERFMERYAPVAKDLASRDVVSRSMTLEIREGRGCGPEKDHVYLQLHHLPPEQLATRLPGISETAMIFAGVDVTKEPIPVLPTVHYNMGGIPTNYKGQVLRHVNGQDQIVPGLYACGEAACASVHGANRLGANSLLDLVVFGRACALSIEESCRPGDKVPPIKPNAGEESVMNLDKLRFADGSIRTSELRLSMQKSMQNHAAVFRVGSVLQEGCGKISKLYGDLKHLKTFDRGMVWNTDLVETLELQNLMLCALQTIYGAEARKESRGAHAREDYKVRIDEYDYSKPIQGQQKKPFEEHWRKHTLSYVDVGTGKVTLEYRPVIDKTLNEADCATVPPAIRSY
inactive: [1] 0.114 | [2] -0.012 | [3] -0.012 | [4] 0.005 | [5] -0.007

RPS4X (UniProt P62701)
inactive: [1] 0.02 | [2] 0.029 | [3] -0.009 | [4] 0.044 | [5] 0.066

RPL28 (UniProt P46779)
inactive: [1] 0.042 | [2] -0.02 | [3] 0.001 | [4] -0.008 | [5] 0.041

ROCK1 (UniProt Q13464)
inactive: [1] 0.019 | [2] 0.027 | [3] 0.023 | [4] -0.016 | [5] -0.008

SASS6 (UniProt Q6UVJ0)
Sequence of UniProt Q6UVJ0 (Q6UVJ0 whole entry, looked up): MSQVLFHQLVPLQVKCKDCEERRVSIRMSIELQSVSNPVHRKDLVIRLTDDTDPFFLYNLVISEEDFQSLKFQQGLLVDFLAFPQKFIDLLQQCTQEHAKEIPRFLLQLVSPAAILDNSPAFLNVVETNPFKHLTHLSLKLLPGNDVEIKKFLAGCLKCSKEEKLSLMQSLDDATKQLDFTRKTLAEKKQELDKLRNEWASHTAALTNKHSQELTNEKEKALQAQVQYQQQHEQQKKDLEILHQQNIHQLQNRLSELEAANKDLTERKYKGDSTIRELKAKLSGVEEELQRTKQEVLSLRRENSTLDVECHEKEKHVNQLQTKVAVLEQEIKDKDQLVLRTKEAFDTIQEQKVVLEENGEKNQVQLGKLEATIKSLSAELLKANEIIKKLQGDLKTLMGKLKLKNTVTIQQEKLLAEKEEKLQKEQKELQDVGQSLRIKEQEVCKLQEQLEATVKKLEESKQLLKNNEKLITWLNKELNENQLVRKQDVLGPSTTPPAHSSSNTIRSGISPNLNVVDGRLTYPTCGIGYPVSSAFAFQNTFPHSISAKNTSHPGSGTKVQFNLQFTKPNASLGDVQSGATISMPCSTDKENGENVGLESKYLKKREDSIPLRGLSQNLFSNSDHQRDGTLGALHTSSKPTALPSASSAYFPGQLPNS
inactive: [1] -0.01 | [2] 0.028 | [3] 0 | [4] 0.021 | [5] 0.037

SAR1A (UniProt Q9NR31)
Sequence of UniProt Q9NR31 (Q9NR31 whole entry, looked up): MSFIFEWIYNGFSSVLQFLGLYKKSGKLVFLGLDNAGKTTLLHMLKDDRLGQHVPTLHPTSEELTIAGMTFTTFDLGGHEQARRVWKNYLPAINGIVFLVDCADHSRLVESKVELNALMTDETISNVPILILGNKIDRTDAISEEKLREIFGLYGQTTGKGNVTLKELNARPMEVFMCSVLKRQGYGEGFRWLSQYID
inactive: [1] 0.066 | [2] 0.038 | [3] 0.005 | [4] -0.116 | [5] -0.009

RAB5IF isoform 5 (UniProt Q9BUV8)
Sequence of UniProt Q9BUV8 (Q9BUV8 whole entry, looked up): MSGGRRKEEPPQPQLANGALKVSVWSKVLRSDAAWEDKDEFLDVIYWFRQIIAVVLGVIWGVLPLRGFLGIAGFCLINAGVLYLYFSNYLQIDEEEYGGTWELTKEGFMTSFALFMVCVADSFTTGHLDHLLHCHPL
inactive: [1] 0.01 | [2] -0.096 | [3] 0.019 | [4] -0.085 | [5] 0.364
